# Test results as given in PubChem BioAssay (Tox21).
# Where “and” joins values, the source holds several entries; their conditions need not be identical. Equal entries are not always repeated. Records with an inconclusive call do not appear. A structure can be active in one record and inactive in another. Calls of active or inactive are those of the source. Calls follow the shape of the full dose curve.
# Target: Acetylcholinesterase (Homo sapiens) (UniProt P22303)
# Assay: Acetylcholinesterase (AChE) small molecule antagonists: colormetric cell-based qHTS assay (AID 1347395); also: nearly all actives have a fitted effect of over 30% in size
# Settings: SH-SY5Y cells AChE activity, colorimetric (Ellman); series mostly up to 115 µM; activity, negative = inhibition: at the top concentration
# Outline: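 Colorimetric readout: DTNB quantifies thiocholine from acetylthiocholine hydrolysed by endogenous AChE of SH-SY5Y cells (2,000/well, plated overnight). Compound pretreatment 30 min, substrate incubation 90 min, both 37 C.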
# % is scaled to controls: 0 for no effect and ±100 for the full control effect; potency is read from the fitted curve at half-maximal effect.
# Acetylcholinesterase (Homo sapiens), sequence (P22303 whole entry, looked up): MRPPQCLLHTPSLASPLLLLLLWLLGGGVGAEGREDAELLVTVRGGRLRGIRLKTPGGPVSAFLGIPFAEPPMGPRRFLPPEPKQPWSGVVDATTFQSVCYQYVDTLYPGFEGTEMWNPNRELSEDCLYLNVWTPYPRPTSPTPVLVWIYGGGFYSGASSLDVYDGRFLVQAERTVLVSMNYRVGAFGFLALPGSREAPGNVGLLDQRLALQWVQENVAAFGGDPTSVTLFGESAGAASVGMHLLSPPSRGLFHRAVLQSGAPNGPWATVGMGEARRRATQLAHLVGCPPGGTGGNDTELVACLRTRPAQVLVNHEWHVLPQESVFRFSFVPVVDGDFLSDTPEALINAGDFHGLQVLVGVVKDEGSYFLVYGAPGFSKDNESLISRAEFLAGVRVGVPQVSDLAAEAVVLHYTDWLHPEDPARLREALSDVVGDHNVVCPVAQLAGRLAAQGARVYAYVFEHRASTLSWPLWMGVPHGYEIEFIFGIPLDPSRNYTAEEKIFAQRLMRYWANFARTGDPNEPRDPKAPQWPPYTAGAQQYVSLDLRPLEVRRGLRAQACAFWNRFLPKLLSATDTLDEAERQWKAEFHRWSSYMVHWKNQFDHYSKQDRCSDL
SMILES,"activity, negative = inhibition",Potency
CC(C)(C)C(=O)C(=O)O,4.31% (inactive),–
CC1=NN(c2cc(S(=O)(=O)O)ccc2Cl)C(=O)C1N=Nc1ccccc1 (stereo not given),20.7% (inactive),–
C[C@]12CC[C@@H]3c4ccc(O)cc4C[C@@H](CCCCCCCCCS(=O)CCCC(F)(F)C(F)(F)F)[C@H]3[C@@H]1CC[C@@H]2O (stereo not given in full),–,inactive
CC(=O)OCC(COC(C)=O)OC(C)=O,–,inactive
OC[C@H]1O[C@@H](n2cnc3c(=S)nc[nH]c32)[C@H](O)[C@@H]1O,1.1% [at 52.9 µM] (inactive),–
CNc1c2c(nn1C)CCCC2,0.969% [at 52.9 µM] (inactive),–
CCCCCCC(C)O (stereo not given),–,inactive
Cc1ccc(S(=O)(=O)NC(=O)NC2CCCCC2)cc1,1.79% [at 52.9 µM] (inactive),–
Cc1cc(O)cc(C)c1Cl,–,inactive
O=C(O)Cc1cccc(-c2cc(CCCCCCc3ccc(O[C@H]4O[C@H](CO)[C@@H](O)[C@H](O)[C@@H]4O)c(-c4cccc(CC(=O)O)c4)c3)ccc2O[C@H]2O[C@H](CO)[C@@H](O)[C@H](O)[C@@H]2O)c1,1.5% [at 0.435 µM] (inactive),–
O=C(O)CCCCC1CCSS1 (stereo not given),–,inactive
CN(C)c1ccc(C(=N)c2ccc(N(C)C)cc2)cc1,–,7.01 µM (active) and inactive
CCC(C)(C)C,0.939% (inactive),–
CCCC/C=C\CCCCCCCCCC=O,1.03% (inactive),–
O=C(OCCOCCO)c1ccccc1Nc1cccc(C(F)(F)F)c1,0.156% [at 52.9 µM] (inactive),–
CCc1ccc(C(c2ccc(CC)cc2)C(Cl)Cl)cc1,–,inactive
Cc1ccccc1Br,2.27% (inactive),–
CN1Cc2cc(C(=O)N3CCC(C4CCNCC4)CC3)ccc2N[C@@H](CC(=O)O)C1=O,-5.18% [at 52.9 µM] (inactive),–
CNC(=O)c1ccccc1,1.53% (inactive),–
CC(C)NC(=O)c1ccccc1N,-1.36% (inactive),–

SMILES,"activity, negative = inhibition",Potency
CCCCC/C=C\C/C=C\CCCCCCCC(=O)O,–,inactive
CC(=O)CC(=O)Nc1ccccc1C,–,inactive
CCNc1ccccc1,–,inactive
O=c1oc2c(O)c(O)cc3c(=O)oc4c(O)c(O)cc1c4c23,-4.32% [at 23.6 µM] (inactive),–
CCO/C([O-])=N/c1c[n+](N2CCOCC2)no1,0.584% [at 52.9 µM] (inactive),–
Cc1ccc(N=Nc2c(O)c(C(=O)O)cc3ccccc23)c(S(=O)(=O)O)c1,8.58% [at 52.9 µM] (inactive),–
C=CCOCC(CO)(COCC=C)COCC=C,-4.03% [at 52.9 µM] (inactive),–
OCc1ccccc1O,-2.78% [at 52.9 µM] (inactive),–
O=C(OCCOCCOC(=O)c1ccccc1)c1ccccc1,–,inactive
CCCCCCCCOS(=O)(=O)O,1.05% (inactive),–
CCOC(=O)CCCCCCCCC(=O)OCC,-1.68% (inactive),–
CCOCC(O)COc1ccc(NC(=O)CC[S+](C)C)cc1 (stereo not given),-6.56% [at 52.9 µM] (inactive),–
O=C1c2ccccc2C(=O)N1SC1CCCCC1,–,39.9 µM (active) and inactive
CN1CCc2cccc3c2[C@H]1Cc1ccc(O)c(O)c1-3,–,64 µM (active)
CCC(C(=O)NC(N)=O)c1ccccc1 (stereo not given),-0.21% (inactive),–
CC(C)(O)CCc1ccccc1,-0.943% (inactive),–
CCCCCCC/C=C/C=O,-6.27% (inactive),–
C=C(C)C1CC=C(C)CC1 (stereo not given),–,inactive
CCCCC(CC)COC(=O)c1ccccc1 (stereo not given),-2.34% (inactive),–
O=C(O)[C@@H](O)[C@H](O)[C@H](O)[C@@H](O)C(=O)O,0.352% [at 52.9 µM] (inactive),–

# Target: Acetylcholinesterase (Homo sapiens) (UniProt P22303)
# Assay: Acetylcholinesterase (AChE) small molecule antagonists: enzyme-based qHTS assay (AID 1347397); also: nearly all actives have a fitted effect of over 55% in size
# Settings: Potency: AChE enzyme activity inhibition; outcome: AChE enzyme activity inhibition; series mostly up to 115 µM; activity change, negative = inhibition: at the top concentration
# Outline: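 Human recombinant acetylcholinesterase; substrate acetylthiocholine; thiocholine quantified with DTNB (colorimetric). Compound preincubation 30 min RT; reaction 10 min RT.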
SMILES,"activity change, negative = inhibition",Potency
CC(C)(C)C(=O)C(=O)O,0.581% (inactive),–
CC1=NN(c2cc(S(=O)(=O)O)ccc2Cl)C(=O)C1N=Nc1ccccc1 (stereo not given),33.6% (inactive),–
C[C@]12CC[C@@H]3c4ccc(O)cc4C[C@@H](CCCCCCCCCS(=O)CCCC(F)(F)C(F)(F)F)[C@H]3[C@@H]1CC[C@@H]2O (stereo not given in full),–,inactive
CC(=O)OCC(COC(C)=O)OC(C)=O,–,inactive
OC[C@H]1O[C@@H](n2cnc3c(=S)nc[nH]c32)[C@H](O)[C@@H]1O,1.01% [at 53 µM] (inactive),–
CNc1c2c(nn1C)CCCC2,1.11% [at 53 µM] (inactive),–
CCCCCCC(C)O (stereo not given),–,inactive
Cc1ccc(S(=O)(=O)NC(=O)NC2CCCCC2)cc1,0.139% [at 53 µM] (inactive),–
Cc1cc(O)cc(C)c1Cl,–,inactive
O=C(O)Cc1cccc(-c2cc(CCCCCCc3ccc(O[C@H]4O[C@H](CO)[C@@H](O)[C@H](O)[C@@H]4O)c(-c4cccc(CC(=O)O)c4)c3)ccc2O[C@H]2O[C@H](CO)[C@@H](O)[C@H](O)[C@@H]2O)c1,1.01% [at 0.435 µM] (inactive),–
O=C(O)CCCCC1CCSS1 (stereo not given),–,inactive
CN(C)c1ccc(C(=N)c2ccc(N(C)C)cc2)cc1,–,inactive
CCC(C)(C)C,0.817% (inactive),–
CCCC/C=C\CCCCCCCCCC=O,1.19% (inactive),–
O=C(OCCOCCO)c1ccccc1Nc1cccc(C(F)(F)F)c1,-0.516% [at 53 µM] (inactive),–
CCc1ccc(C(c2ccc(CC)cc2)C(Cl)Cl)cc1,–,inactive
Cc1ccccc1Br,-2.04% (inactive),–
CN1Cc2cc(C(=O)N3CCC(C4CCNCC4)CC3)ccc2N[C@@H](CC(=O)O)C1=O,-2.08% [at 53 µM] (inactive),–
CNC(=O)c1ccccc1,-0.273% (inactive),–
CC(C)NC(=O)c1ccccc1N,-0.024% (inactive),–

SMILES,"activity change, negative = inhibition",Potency
CCCCC/C=C\C/C=C\CCCCCCCC(=O)O,-0.277% (inactive),–
CC(=O)CC(=O)Nc1ccccc1C,–,inactive
CCNc1ccccc1,–,inactive
O=c1oc2c(O)c(O)cc3c(=O)oc4c(O)c(O)cc1c4c23,3.59% [at 23.6 µM] (inactive),–
CCO/C([O-])=N/c1c[n+](N2CCOCC2)no1,1.97% [at 53 µM] (inactive),–
Cc1ccc(N=Nc2c(O)c(C(=O)O)cc3ccccc23)c(S(=O)(=O)O)c1,4.37% [at 53 µM] (inactive),–
C=CCOCC(CO)(COCC=C)COCC=C,0.258% [at 53 µM] (inactive),–
OCc1ccccc1O,0.275% [at 53 µM] (inactive),–
O=C(OCCOCCOC(=O)c1ccccc1)c1ccccc1,–,inactive
CCCCCCCCOS(=O)(=O)O,-0.545% (inactive),–
CCOC(=O)CCCCCCCCC(=O)OCC,0.658% (inactive),–
CCOCC(O)COc1ccc(NC(=O)CC[S+](C)C)cc1 (stereo not given),-0.405% [at 53 µM] (inactive),–
O=C1c2ccccc2C(=O)N1SC1CCCCC1,–,31.7 µM (active) and inactive
CN1CCc2cccc3c2[C@H]1Cc1ccc(O)c(O)c1-3,–,40.4 µM (active) and 21.1 µM (active)
CCC(C(=O)NC(N)=O)c1ccccc1 (stereo not given),-0.262% (inactive),–
CC(C)(O)CCc1ccccc1,-0.0023% (inactive),–
CCCCCCC/C=C/C=O,-9.76% (inactive),–
C=C(C)C1CC=C(C)CC1 (stereo not given),–,inactive
CCCCC(CC)COC(=O)c1ccccc1 (stereo not given),1.01% (inactive),–
O=C(O)[C@@H](O)[C@H](O)[C@H](O)[C@@H](O)C(=O)O,0.386% [at 53 µM] (inactive),–
